Assay results: PubChem BioAssay AID624330 (Southern Research Specialized Biocontainment Screening …, 2012)
The whole screen tested about 340,000 compounds, of which about 2,100 (0.62%) were called active.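 Rule for the calls: active = first-screen hits whose inhibition reached a set limit at any dose in the follow-up dose series; inconclusive = inhibition above the set first-screen limit but never retested; inactive = the rest.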 Not all results are given here. Potency and affinity values are given separately.

molecular target: Rac GTPase-activating protein 1 (Homo sapiens) (UniProt Q9H0H5); experiment: MgcRacGAP GTPase-activating activity inhibitors, confirmation, biochemical, ADP Hunter fluorescence, primary and confirmatory (AID 624330); conditions: MgcRacGAP-stimulated Rac1 GTP hydrolysis, at 30 µM, stronger effect = higher value, GST-tagged Rac1 F28L mutant substrate;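 note: fluorescence reports GDP produced by GAP-driven GTP hydrolysis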
Sequence (Q9H0H5 whole entry, looked up): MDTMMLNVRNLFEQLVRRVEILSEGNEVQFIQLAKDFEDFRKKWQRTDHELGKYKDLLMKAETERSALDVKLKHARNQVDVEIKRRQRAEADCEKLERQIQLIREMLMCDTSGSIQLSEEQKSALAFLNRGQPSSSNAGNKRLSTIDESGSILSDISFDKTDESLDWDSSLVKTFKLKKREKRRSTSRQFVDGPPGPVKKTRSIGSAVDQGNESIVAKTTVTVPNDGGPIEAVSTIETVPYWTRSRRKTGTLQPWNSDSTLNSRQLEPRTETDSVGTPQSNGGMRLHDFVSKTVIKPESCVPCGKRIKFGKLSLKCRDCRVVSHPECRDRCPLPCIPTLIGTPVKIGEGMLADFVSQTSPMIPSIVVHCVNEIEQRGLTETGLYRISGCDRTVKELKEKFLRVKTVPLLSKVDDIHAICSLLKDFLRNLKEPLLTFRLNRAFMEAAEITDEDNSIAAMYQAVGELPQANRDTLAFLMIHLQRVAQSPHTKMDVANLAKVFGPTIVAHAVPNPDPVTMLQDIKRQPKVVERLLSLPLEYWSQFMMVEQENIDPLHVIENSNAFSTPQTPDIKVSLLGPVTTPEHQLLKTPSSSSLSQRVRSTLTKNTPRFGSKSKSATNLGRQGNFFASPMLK

inhibition, inactive:
COc1ccc(C)cc1N(CC(=O)Nc1cccnc1)S(=O)(=O)c1ccc(C)cc1 3.72%, O=C(CCSc1nnc(-c2ccco2)o1)Nc1ccc(Cl)cc1 5.12%, Cc1ccc(S(=O)(=O)N2CCOCC2)cc1C(=O)NC1CCCC1 6.35%, NC(=S)N/N=C/c1ccccc1O 10.3%, COC(=O)c1cccc(/C=N/NC(N)=S)c1O 14.2%, COc1ccc(N(C(C)=O)S(=O)(=O)c2cc(OC)ccc2OC)cc1 12.7%, COc1cccc(N2CCN(c3ncccn3)CC2)c1 5.71%, COc1ccnc(N2CCN(c3ccccc3)CC2)c1C#N 8.98%, COc1ccc(N2CCN(c3ccc(N)cc3C#N)CC2)cc1 27.6%, COc1ccc(C(=O)N2CCN(c3ncccn3)CC2)cc1 0.88%, COc1ccc(C(=O)NCC(=O)OCc2ccc(Br)cc2)cc1 11.1%, CC(c1nccs1)N(C)C(=O)CCc1nnc(Cc2c[nH]c3ccccc23)o1 (configuration not stated) 11.5%, O=C1/C(=C/c2ccc(O)cc2)SC(=S)N1CC1CCCO1 (configuration not stated) 31.1%, COC(=O)C1=C(C)N(CC2CCCO2)C(=O)C1 (configuration not stated) 4.38%, O=C(N/N=C/c1ccc(-c2ccccc2C(=O)O)o1)c1cccs1 11.8%, COc1ccc(-c2noc(-c3ccccc3C(=O)NCc3ccco3)n2)cc1 8.25%, CCCNC(=O)CN1CCN(c2cc3ccccc3c(Cl)n2)CC1 4.31%, Cc1cccc(Oc2nc(-c3ccccn3)nc3ccccc23)c1 11.2%, CC(=O)Nc1ccc(Oc2nc(C(F)(F)F)nc3ccccc23)cc1 11.9%, CC(C)(C)S(=O)(=O)N1C[C@@H]2CC/C=C\C/C(c3ccccc3)=C\2[C@H]1CCO 6.06%, C=C1CCN([C@@H](CC(C)C)C(=O)NCc2ccc(OC)cc2)S(=O)(=O)c2ccccc21 13.2%, COc1ccc2ccccc2c1C1NC(=O)NC(C)=C1[N+](=O)[O-] (configuration not stated) 1.63%, CN(CCCS(=O)(=O)[O-])c1ccc(/C=C/c2ccc3ccccc3[n+]2C)cc1 9.16%, C[n+]1c(/C=C/c2ccc3c(c2)OCO3)ccc2ccccc21 -4.73%, CC[n+]1c(/C=C/c2ccc(OC)c(OC)c2)ccc2ccccc21 11.3%, CCN(CC)c1ccc(/C=C/c2ccc3ccc(OC)cc3[n+]2CC)cc1 12.8%, CN(C)c1ccc(/C=C/c2nc3ccccc3s2)cc1 13.3%, CC[n+]1c(/C=C/C=C/N(C(C)=O)c2ccccc2)sc2ccccc21 23.1%, COc1ccccc1N1CCN(C(=O)C(=O)c2cn(CC(=O)N3CCCCCC3)c3ccccc23)CC1 4.2%, Cc1ccc2oc(=O)c3cnn(CC(=O)N(CCCN4CCOCC4)Cc4ccco4)c3c2c1 5.12%, CCCN(CCC)CCNC(=O)CCC(=O)Nc1ccc2nc(N3CCN(C)CC3)cc(C)c2c1 26.7%, CCCCNC(=O)CCC(=O)Nc1ccc2nc(N3CCN(C)CC3)cc(C)c2c1 11.9%, CCN(C(=O)CN1C(=O)c2ccc([N+](=O)[O-])cc2C1=O)C1CCCCC1 -1.26%, COc1cccc(OCC(O)CNC2CCCC2)c1 (configuration not stated) -1.44%, CCC(CC)CN1C(Nc2ccccc2)=NC[C@@H]1C 1.3%, C=CCc1cc(/C=C2/NC(=O)N(CC(=O)OC)C2=O)cc(OC)c1O 10.1%, NC(=O)NC(=O)CSc1nc(C2CCCCC2)n(-c2ccccc2)n1 3.47%, O=C(CSc1nc(C2CCCCC2)n(-c2ccccc2)n1)NCC(F)(F)F 8.72%, O=C(Nc1nccs1)C1CC(=O)N(CCc2ccc(F)cc2)C1 (configuration not stated) 6.31%, Nc1nonc1-n1nnc(C(=O)N/N=C/c2cccc(Cl)c2)c1CN1CCCCCC1 3.77%, C=CCOC1COC2C(OCC=C)COC12 (configuration not stated) 3.53%, CC(=O)NCCOc1cccc2ccccc12 -4.94%, c1ccc(CCNCCOc2ccccc2)cc1 17.6%, Cc1ccc(OCCCCNC(C)c2ccccc2)c(C)c1 (configuration not stated) 28.7%, COc1ccc(OCCCNCCc2ccccc2)cc1 4.94%, Cc1ccc(S(=O)(=O)N2CC=C(C(=O)NCc3ccccc3)CC2)cc1 6.07%, CC(=O)c1ccc(NC(=O)C[n+]2ccccc2)cc1 10.2%, CCOc1ccc(CCNC(=O)COC(=O)c2cc(OC)c(OC)cc2[N+](=O)[O-])cc1OCC -1.41%, Cc1ccc(NC(=O)CN(C)Cc2nc3ccccc3c(=O)[nH]2)c(Br)c1 4.68%, CCOCCCNCc1ccc(OC)c(OC)c1 13.9%, CCOc1cc2nc(-c3ccc(OC)c(OC)c3)nc(NCCCN3CCOCC3)c2cc1OC 18.4%, COCCCNc1nc2cc(OC)c(OC)cc2c2nc(-c3ccccc3)nn12 2.71%, COCCNc1nc(=S)[nH]c2cc(OC)c(OC)cc12 15.3%, CCCCn1c(N)c(N(CC(C)C)C(=O)CCNC(=O)c2ccccc2Cl)c(=O)[nH]c1=O 6.4%, CCOc1cc(C(=S)N2CCOCC2)ccc1OS(=O)(=O)c1ccc(OC)cc1 3.51%, C[C@@H]1CN([C@H](C)CO)C(=O)CCCn2nncc2CO[C@H]1CN(C)S(=O)(=O)c1ccc2ccccc2c1 12.9%, CCCCNC(=O)Cn1cnc2c(cnn2-c2ccc(C)cc2)c1=O 6.17%, Clc1nssc1=Nc1ccccc1 13.8%, Clc1ccc(N=c2ssnc2Cl)cc1 14.7%, O=C(N/N=C/c1ccc([N+](=O)[O-])o1)c1cc(-c2cccc(Br)c2)nc2ccccc12 -2.15%, C/C(=N\N=c1/sc2ccccc2n1C)c1ccc(N2CCOCC2)cc1 6.81%, Cn1c(=Nc2ccc(N3CCOCC3)cc2)ccc2ccccc21 16.1%
